These results are taken from ChEMBL document CHEMBL4513154, “CO-ADD screening of Jain University (India) compounds”.

Entries with a potency or affinity are not part of this list.

In the experiment the test system is Klebsiella pneumoniae. To be noted: Concentration 32 ug.mL-1; ASSAY_TEST Inhibition of Bacterial Growth; detection method Absorption (OD600); MEDIA CAMHB; plate type 384well; NBS; CORNING #3640; time 18 hr.
By Inhibition is commonly meant the relative decrease from the control value, in per cent. `N=C(Nc1ccccc1Cl)c1cscn1`: the Inhibition is on record as 17.83%.

As for `Clc1cccc2c1nc(-c1cscn1)n2Cc1ccccc1`, the Inhibition amounted to 10.03%.

Consider `Clc1ccc2c(c1)nc(-c1cscn1)n2Cc1ccccc1`, for which the Inhibition stood at 12.29%.

On to `Fc1cc(Cn2c(-c3cscn3)nc3c(Cl)cccc32)cc(C(F)(F)F)c1`, for which the Inhibition was -0.75%.

In the case of `N#Cc1ccccc1-c1ccc(Cn2c(-c3cscn3)nc3cc(Cl)ccc32)cc1`, the Inhibition came out at 8%.

For the compound `Clc1cccc2[nH]c(-c3cscn3)nc12`, the Inhibition is 5.98%.

On to `CCc1ccc(Nc2nc(N)c(-c3nc4ccccc4c(=O)n3-c3ccc(Cl)cc3)s2)cc1`, for which the Inhibition is recorded as 12.28%.

As to `Clc1ccc2nc(-c3cscn3)n(Cc3ccccc3)c2c1`, the Inhibition is given as 10.47%.

Take `N#Cc1ccccc1-c1ccc(Cn2c(-c3cscn3)nc3ccccc32)cc1`: the Inhibition is 13.6%.

For `Nc1nc(Nc2ccc(Cl)cc2)sc1-c1nc2ccccc2c(=O)n1-c1ccccc1`, the Inhibition was 6.62%.

With `N=C(Nc1ccccc1)c1cscn1`, the Inhibition is reported as -2.19%.

Turning to `Cn1c(-c2cscn2)nc2c(Cl)cccc21`, the Inhibition was -3.44%.

Turning to `N#Cc1ccccc1-c1ccc(Cn2c(-c3cscn3)nc3ccc(Cl)cc32)cc1`, the Inhibition came out at 6.08%.

On to `CC(C)c1ccc(Cn2c(-c3cscn3)nc3c(Cl)cccc32)cc1`, for which the Inhibition is 2.02%.

Take `Cn1c(-c2cscn2)nc2cc(Cl)ccc21`: the Inhibition is on record as 8.32%.

With `N#Cc1ccc(Cn2c(-c3cscn3)nc3c(Cl)cccc32)cc1`, the Inhibition was -10.25%.

Turning to `O=[N+]([O-])c1ccc(Cn2c(-c3cscn3)nc3ccccc32)cc1`, the Inhibition was found to be 13.21%.

For `CCc1ccc(Nc2nc(N)c(-c3nc4ccccc4c(=O)n3-c3ccc(CC)cc3)s2)cc1`, the Inhibition came out at 12.46%.

Regarding `CCc1ccc(Nc2nc(N)c(-c3nc4ccccc4c(=O)n3-c3ccccc3)s2)cc1`, the Inhibition is on record as 10.03%.

Turning to `N#Cc1ccccc1-c1ccc(Cn2c(-c3cscn3)nc3c(Cl)cccc32)cc1`, the Inhibition was -3.22%.

As to `CCc1ccc(-n2c(-c3sc(Nc4ccccc4)nc3N)nc3ccccc3c2=O)cc1`, the Inhibition was -7.9%.

For the compound `Nc1nc(Nc2ccccc2)sc1-c1nc2ccccc2c(=O)n1-c1ccccc1`, the Inhibition is 11.02%.

In the case of `Nc1nc(Nc2ccccc2)sc1-c1nc2ccccc2c(=O)n1-c1ccc(Cl)cc1`, the Inhibition was -25.33%.
